PG9 binder: binds the HIV-1 gp120 antibody PG9; TR-FRET gp120-PG9 antibody binding; AID 624416; inhibition, % at 6.7 µM; 360,000 compounds, 0.43% hits; in the data active = inhibition above about 8.5%
MBD2 DNA inh: MBD2-methylated oligo binding inhibition. 370,000 compounds, 0.31% hits. inhibition, % at 4.4 µM. Q9UBB5. TR-FRET, MBD2 binding to methylated oligonucleotide; in the data active = inhibition above about 13%
rCAG RNA binder: binds r(CAG) RNA repeats. inhibition, % at 3 µM. 370,000 compounds, 1.3% hits. r(CAG) RNA repeat, TO-PRO-1 dye displacement fluorescence;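 active = inhibition above the plate cutoff, the mean of all test compounds on that plate plus 3 SD, cut at about 35% in these data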;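 note: 0% = DMSO alone and 100% = 100 µM mitoxantrone as full dye displacement; higher means more dye released from RNA so lower well fluorescence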
UHRF1 MBD2 ctr: UHRF1 methyl-DNA binding inhibition; UHRF1 binding to methylated oligo, TR-FRET; inhibition, % at 4.4 µM; 370,000 compounds, 0.75% hits; Q96T88; in the data active = inhibition above about 21%;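 note: UHRF1 SRA domain binding a hemimethylated CpG hairpin DNA probe; 0% = median of test compound wells and 100% = reference inhibitor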
Target sequence (Q96T88 whole entry, looked up, the tested form may be a part): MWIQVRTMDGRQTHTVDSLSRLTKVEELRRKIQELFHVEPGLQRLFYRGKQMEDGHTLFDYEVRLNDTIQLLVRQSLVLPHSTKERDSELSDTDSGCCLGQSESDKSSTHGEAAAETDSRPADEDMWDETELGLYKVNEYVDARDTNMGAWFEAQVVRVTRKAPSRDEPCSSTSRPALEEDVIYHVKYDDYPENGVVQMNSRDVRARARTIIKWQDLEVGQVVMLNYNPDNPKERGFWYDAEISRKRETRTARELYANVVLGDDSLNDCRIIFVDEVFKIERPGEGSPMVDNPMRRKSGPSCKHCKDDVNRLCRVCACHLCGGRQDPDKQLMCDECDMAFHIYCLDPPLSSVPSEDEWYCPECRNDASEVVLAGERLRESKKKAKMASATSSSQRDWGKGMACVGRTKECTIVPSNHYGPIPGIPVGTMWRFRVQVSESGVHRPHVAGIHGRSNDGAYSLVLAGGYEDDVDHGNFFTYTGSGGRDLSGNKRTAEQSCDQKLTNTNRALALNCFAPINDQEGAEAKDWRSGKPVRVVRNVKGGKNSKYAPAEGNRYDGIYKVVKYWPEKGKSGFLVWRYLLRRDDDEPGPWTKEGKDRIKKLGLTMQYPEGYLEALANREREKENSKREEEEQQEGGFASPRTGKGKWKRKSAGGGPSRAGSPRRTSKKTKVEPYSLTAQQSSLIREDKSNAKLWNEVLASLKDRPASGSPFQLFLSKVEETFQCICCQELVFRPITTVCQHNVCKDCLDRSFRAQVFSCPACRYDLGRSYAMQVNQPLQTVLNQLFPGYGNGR
DNMT1 inh: inhibitors of human DNMT1; DNMT1 molecular beacon, Hinp1I cleavage, fluorescence; AID 588458; inhibition (reported as % activation of signal), % at 10 µM; 360,000 compounds, 0.83% hits; in the data active = inhibition above about 50%
LEDGF integ inh: blocks HIV-1 LEDGF/p75-dependent DNA integration; TR-FRET IN-LEDGF/p75 DNA integration, Eu/Cy5; inhibition, % at 3.7 µM; 370,000 compounds, 0.64% hits;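 active = inhibition above the screen-wide mean plus 3 SD, cut at about 13% in these data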;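 note: signal is the Cy5 over europium emission ratio at 671 and 618 nm; 0% = plate median of compound wells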
DNMT1 interf DR: counter-screen for DNMT1 inhibitors: spectral interference, dose response. IC50, µM. 200 tested, under 10 active. molecular beacon fluorescence. shares compounds with DNMT1 inh; call rule not given here
DNMT1 confirm: DNMT1 inhibition confirmation, single concentration; shares compounds with DNMT1 inh; DNMT1 molecular beacon HinP1I cleavage, fluorescence; inhibition, % at 10 µM; 2,300 compounds, 8% hits; AID 602385;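 active = average inhibition of at least 30% in the single-concentration confirmation test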
DNMT1 interf: beacon fluorescence artifact counter-screen | shares compounds with DNMT1 inh | DNMT1 molecular beacon spectral interference counterscreen, fluorescence 485/520 | activation (fluorescence interference), % at 10 µM | 2,300 compounds, 1% hits | AID 602387;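 active = activation of at least 30% at 10 µM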;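 note: DNMT1 catalytic domain with a HinP1I cleavage step and a FAM/dabcyl DNA beacon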
Active calls of the source: *; · = not tested or not shown. Rows were chosen to be rich in hits. Some 3.5% of all compounds tested hit in one or more screens of this group.

SMILES	PG9 binder	MBD2 DNA inh	rCAG RNA binder	UHRF1 MBD2 ctr	DNMT1 inh	LEDGF integ inh	DNMT1 confirm	DNMT1 interf	others
COc1ccc(/C(C)=N/Nc2ccc(C(=O)O)cc2)c(OC)c1	-5	5	2	2	56*	-5	1	5
COc1ccc(Oc2c(OC)cc(NCc3ccc(CN)cc3)c3ncccc23)cc1	1	2	22	0	95*	2	33*	-5	DNMT1 interf DR=>99
O=C(CSc1nc2ccccc2c(=O)n1-c1ccccc1)N1CCc2ccccc21	-1	1	1	2	53*	0	-2	-10
O=c1cc(-c2ccc(Br)cc2)[nH][nH]1	-2	0	16	2	-14	5	·	·
O=C(O)C1CC(=O)N(c2ccc3c(c2)OCCO3)C1 (stereo not given)	-1	6	9	21	63*	7	4	8
Cc1nn(-c2ccc(F)cc2)c(Cl)c1/C=N/NC(=O)c1cccc(S(=O)(=O)N2CCCC2)c1	-1	1	4	-2	75*	0	0	-9
CCc1noc(C)c1C(=O)OCC(=O)Nc1cccc(C)c1	2	5	-2	0	77*	1	3	3
O=C(N/N=C/c1ccccc1F)c1cc2c(ccc3ccccc32)o1	0	1	6	1	82*	4	6	0
CSc1ncccc1C(=O)NCCc1ccc(S(N)(=O)=O)cc1	-1	-3	1	-2	-2	-1	·	·
Cc1ccc2nc(NC(=O)/C=C/c3ccc4c(c3)OCO4)sc2c1	0	-2	1	5	56*	-1	2	-4
COc1ccccc1CNC(=O)CNC(=O)[C@@H]1Cc2ccccc2CN1	-2	-2	0	5	0	3	·	·
Cc1nc(NCc2ccc3c(c2)OCO3)c2nnn(Cc3ccccc3)c2n1	1	3	3	-1	55*	-3	3	3
COc1ccc2cc3c(N)nn(C(=O)Cc4ccc(Cl)cc4)c3nc2c1	6	-1	8	-2	69*	7	0	1
C[C@H](NC(=O)c1ncn2c1C(=O)NC[C@@H]2C)c1ccccc1	-2	-3	3	0	-2	1	·	·
COC(=O)c1sccc1NC(=O)Cc1ccc(OC)cc1	1	-12	0	0	92*	-1	4	13
Cc1ccc(C)n1-c1ccc(N2CCOCC2)cc1	-1	0	12	-7	-36	0	·	·
CC1(NC(=O)CCc2nc3sc4c(c3c(=O)[nH]2)CCCC4)CCS(=O)(=O)C1 (stereo not given)	-1	0	28	3	54*	4	6	-4
Cc1ccccc1SCC(=O)OCC(=O)N(C)c1c(N)n(Cc2ccccc2)c(=O)[nH]c1=O	0	-1	-1	-4	2	-1	·	·
O=C1OC(c2ccccc2)=N/C1=C\C=C\c1ccccc1[N+](=O)[O-]	-5	-6	12	-2	-8	2	·	·
COc1cccc(C(=O)N2CCN(Cc3ccccc3Br)CC2)c1	-3	5	-6	-1	-3	5	·	·
COc1ccc(OC)c([N+](=O)[O-])c1C(N)=O	-1	1	0	11	75*	1	2	-2
C=CCn1c(SCC(=O)c2[nH]c(C)c(C(=O)OCC)c2C)nc2scc(-c3ccccc3)c2c1=O	-1	-4	1	0	57*	-1	1	2
O=C(Nc1cnn(C23CC4CC(CC(C4)C2)C3)c1)c1cnn2c(C(F)(F)F)cc(-c3ccco3)nc12	2	2	1	0	58*	-3	-2	-2
Cc1oc2c(cc(NS(=O)(=O)c3ccc(Cl)cc3)c3ccccc32)c1C(=O)O	-1	2	26	-4	-3	0	·	·
CC1(CC(=O)N/N=C/c2cc([N+](=O)[O-])c(O)cc2O)OCCO1	-3	-9	9	1	69*	4	2	-3
SMILES	PG9 binder	MBD2 DNA inh	rCAG RNA binder	UHRF1 MBD2 ctr	DNMT1 inh	LEDGF integ inh	DNMT1 confirm	DNMT1 interf	others
NC(Cc1ccc(F)cc1)c1csc(Nc2nccc(C(F)(F)F)n2)n1 (stereo not given)	1	3	17	-5	-9	0	·	·
CN(C)S(=O)(=O)c1cccc(NC(=S)NC(=O)c2ccco2)c1	-1	0	2	0	-1	2	·	·
O=C(Cn1c(=O)n(Cc2ccco2)c(=O)c2c3c(sc21)CCCCC3)Nc1ccccc1	0	5	29	14	93*	5	13	2
CC(=O)c1ccc(Nc2nc3ccccc3nc2NS(=O)(=O)c2cccs2)cc1	1	-1	33	-1	-11	0	·	·
C=C(C)c1cccc(C(C)(C)NC(=O)N2CCN(CC)CC2)c1	-1	-4	-2	1	1	-2	·	·
CN(Cc1ccccc1)c1ccc(C(CC(N)=O)NC(=O)Cc2ccc(Br)cc2)cc1[N+](=O)[O-] (stereo not given)	-2	0	3	-3	80*	-11	-4	-4
CCOc1cc(/C=C(\C#N)C(=O)Nc2cccc(C(=O)O)c2)ccc1OCc1ccc(Br)cc1	0	2	-1	3	89*	0	104*	-1	DNMT1 interf DR=>99
COc1ccccc1C(=O)NC(=S)Nc1ccc(N2CCCC2)cc1	0	-5	6	-2	68*	2	5	4
CCOC(=O)CC[C@@H]1CC[C@]2(CCCN(Cc3ccc(Cl)cc3)C2)O1	·	-1	2	1	·	-1	·	·
Cc1ccc(C(=O)NCCn2c(N)c(C#N)c3nc4ccccc4nc32)cc1	2	-6	2	-13	-14	-1	·	·
CCOC(=O)[C@@]12CN(C(=O)OC(C)(C)C)CC=C1N(Cc1ccc(OC)cc1)C(=O)[C@H]2CC(=O)NCCCCc1ccccc1	·	-5	1	-2	·	0	·	·
COc1ccc(-c2csc(Nc3ccc(S(N)(=O)=O)cc3)n2)cc1OC	-1	-2	22	-6	63*	-1	4	14
C[C@H](CO)N1C[C@H](C)[C@@H](CN(C)S(=O)(=O)c2ccccc2)Oc2ccc(NC(=O)CCN3CCOCC3)cc2C1=O	-3	-3	1	1	-10	2	·	·
CC(C)C[C@@H]1CN(CCCC[C@H]2CNC(=O)C(=O)N2CCC2CCCCC2)C(=O)C(=O)N1Cc1ccccc1	1	-5	-2	0	·	-2	·	·
COc1ccc(C(=O)NCc2nnc(SCC(=O)NC3CCCCC3)n2C)cc1	0	5	-6	-1	0	2	·	·
COc1ccc(-c2cc(-c3nnc(SCC(=O)Nc4ccccc4-c4ccccc4)n3N)[nH]n2)cc1	·	-1	9	0	·	-1	·	·
